# According to PMC7862700, “An all-to-all approach to the identification of sequence-specific readers for epigenetic DNA modifications on cytosine”:
# Experiments:
# Assay in all cases: DAPPL (digital affinity profiling via proximity ligation, sequencing); 10 mM Tris-HCl pH 7.5, 50 mM NaCl, 1 mM DTT, 4% glycerol, room temperature, 30 min; GST-TFs on glutathione beads, 16-mer random dsDNA library, 0.1% formaldehyde crosslink after washing; high values mean tight binding
# Settings in all cases: protein: recombinant; tags: N-terminal GST; dsDNA, one strand shown
# FLI1 = biological target: T1, FLI1 (Homo sapiens, UniProt Q01543 1-452)
# T1 sequence: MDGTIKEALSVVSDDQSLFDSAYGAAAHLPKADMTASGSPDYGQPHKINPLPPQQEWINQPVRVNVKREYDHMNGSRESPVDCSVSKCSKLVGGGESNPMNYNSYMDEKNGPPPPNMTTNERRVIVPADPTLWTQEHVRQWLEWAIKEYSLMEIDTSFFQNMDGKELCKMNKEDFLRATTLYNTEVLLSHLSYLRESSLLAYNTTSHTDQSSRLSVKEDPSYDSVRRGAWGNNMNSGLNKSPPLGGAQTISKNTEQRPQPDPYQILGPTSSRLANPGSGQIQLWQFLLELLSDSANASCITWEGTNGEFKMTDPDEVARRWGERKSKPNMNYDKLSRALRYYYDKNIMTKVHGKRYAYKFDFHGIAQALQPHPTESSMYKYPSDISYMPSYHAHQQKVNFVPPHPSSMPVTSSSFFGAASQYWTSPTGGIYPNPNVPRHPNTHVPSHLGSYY
# Procedure, shortened: (§1)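 Yeast served to express human transcription factors as GST fusions, which were then captured on glutathione beads and labelled with DNA barcodes. Pooled with a tag-only sample, they were incubated with 200 nmole of a 16-mer random double-stranded DNA library for 30 min at room temperature in Tris/NaCl/DTT/glycerol buffer, washed, crosslinked with 0.1% formaldehyde, ligated by proximity, amplified by PCR and sequenced. Dividing each hexamer's read frequency for a factor by its frequency for the tag-only sample gives the binding signal.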
# ELK1 = biological target: T2, ELK1 (Homo sapiens, UniProt P19419 1-428)
# T2 sequence: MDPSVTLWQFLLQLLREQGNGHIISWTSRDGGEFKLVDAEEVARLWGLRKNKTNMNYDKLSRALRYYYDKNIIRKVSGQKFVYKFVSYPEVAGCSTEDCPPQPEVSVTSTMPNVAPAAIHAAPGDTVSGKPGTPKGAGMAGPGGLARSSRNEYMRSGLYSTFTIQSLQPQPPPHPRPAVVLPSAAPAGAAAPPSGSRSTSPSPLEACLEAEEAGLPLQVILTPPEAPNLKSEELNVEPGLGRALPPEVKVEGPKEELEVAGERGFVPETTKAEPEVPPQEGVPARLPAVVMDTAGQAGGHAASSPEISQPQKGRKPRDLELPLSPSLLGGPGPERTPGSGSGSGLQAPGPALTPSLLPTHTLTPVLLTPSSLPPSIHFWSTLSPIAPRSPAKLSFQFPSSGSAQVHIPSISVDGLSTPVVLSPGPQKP
# Procedure, shortened: as §1
# GABPA = biological target: T3, GABPA (Homo sapiens, UniProt Q06546 1-454)
# T3 sequence: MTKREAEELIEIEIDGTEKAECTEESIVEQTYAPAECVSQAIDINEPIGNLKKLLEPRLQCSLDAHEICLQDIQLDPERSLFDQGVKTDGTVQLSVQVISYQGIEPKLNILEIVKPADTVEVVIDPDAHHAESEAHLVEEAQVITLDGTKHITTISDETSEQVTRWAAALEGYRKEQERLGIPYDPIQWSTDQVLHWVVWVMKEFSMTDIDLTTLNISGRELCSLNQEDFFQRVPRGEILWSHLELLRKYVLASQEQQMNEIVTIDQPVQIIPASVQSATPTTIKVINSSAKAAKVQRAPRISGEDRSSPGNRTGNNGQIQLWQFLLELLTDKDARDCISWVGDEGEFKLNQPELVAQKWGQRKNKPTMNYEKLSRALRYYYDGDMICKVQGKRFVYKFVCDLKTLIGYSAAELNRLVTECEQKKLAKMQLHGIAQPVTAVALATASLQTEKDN
# Procedure, shortened: as §1
# ERG = biological target: T4, ERG (Homo sapiens, UniProt P11308 1-479)
# T4 sequence: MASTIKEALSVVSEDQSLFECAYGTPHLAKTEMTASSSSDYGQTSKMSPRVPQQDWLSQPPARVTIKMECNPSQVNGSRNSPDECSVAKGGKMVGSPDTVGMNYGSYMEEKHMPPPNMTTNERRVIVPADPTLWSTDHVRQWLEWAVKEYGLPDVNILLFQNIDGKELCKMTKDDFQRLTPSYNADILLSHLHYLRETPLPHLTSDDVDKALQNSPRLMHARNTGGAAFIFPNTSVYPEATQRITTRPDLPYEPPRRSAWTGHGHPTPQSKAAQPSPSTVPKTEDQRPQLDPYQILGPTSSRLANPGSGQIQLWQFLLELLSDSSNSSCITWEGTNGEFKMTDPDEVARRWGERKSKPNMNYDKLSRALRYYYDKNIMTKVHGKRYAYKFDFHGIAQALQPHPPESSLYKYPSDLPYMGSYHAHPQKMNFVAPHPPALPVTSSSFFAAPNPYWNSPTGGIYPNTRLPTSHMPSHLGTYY
# Procedure, shortened: as §1
# ELF1 = ELF1 (Homo sapiens, UniProt P32519 1-619)
# Procedure, shortened: as §1
# EHF = biological target: T5, EHF (Homo sapiens, UniProt Q9NZC4 1-300)
# T5 sequence: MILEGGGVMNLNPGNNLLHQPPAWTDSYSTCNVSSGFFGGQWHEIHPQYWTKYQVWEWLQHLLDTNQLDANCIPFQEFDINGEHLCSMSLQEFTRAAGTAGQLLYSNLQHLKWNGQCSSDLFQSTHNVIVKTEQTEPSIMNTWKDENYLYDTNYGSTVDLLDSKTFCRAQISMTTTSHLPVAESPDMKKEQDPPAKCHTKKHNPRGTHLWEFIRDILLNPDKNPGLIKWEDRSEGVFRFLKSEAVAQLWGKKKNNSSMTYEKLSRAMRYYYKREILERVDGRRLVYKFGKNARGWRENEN
# Procedure, shortened: as §1
# SPIB = SPIB (Homo sapiens, UniProt Q01892 1-262)
# Procedure, shortened: as §1
# ELK3 = biological target: T6, ELK3 (Homo sapiens, UniProt P41970 1-407)
# T6 sequence: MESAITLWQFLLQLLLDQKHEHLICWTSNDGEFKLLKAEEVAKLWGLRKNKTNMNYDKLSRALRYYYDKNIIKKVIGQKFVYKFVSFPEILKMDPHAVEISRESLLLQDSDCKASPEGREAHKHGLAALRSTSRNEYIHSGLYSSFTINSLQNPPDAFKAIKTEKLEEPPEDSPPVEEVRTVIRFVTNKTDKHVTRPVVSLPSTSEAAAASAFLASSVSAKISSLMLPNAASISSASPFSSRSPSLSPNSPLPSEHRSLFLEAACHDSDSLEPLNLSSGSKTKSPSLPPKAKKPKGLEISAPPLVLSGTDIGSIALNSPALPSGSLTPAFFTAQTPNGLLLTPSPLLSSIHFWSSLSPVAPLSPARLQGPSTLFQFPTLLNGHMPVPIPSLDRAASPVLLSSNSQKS
# Procedure, shortened: as §1
# SPIC = biological target: T7, SPIC (Homo sapiens, UniProt Q8N5J4 1-248)
# T7 sequence: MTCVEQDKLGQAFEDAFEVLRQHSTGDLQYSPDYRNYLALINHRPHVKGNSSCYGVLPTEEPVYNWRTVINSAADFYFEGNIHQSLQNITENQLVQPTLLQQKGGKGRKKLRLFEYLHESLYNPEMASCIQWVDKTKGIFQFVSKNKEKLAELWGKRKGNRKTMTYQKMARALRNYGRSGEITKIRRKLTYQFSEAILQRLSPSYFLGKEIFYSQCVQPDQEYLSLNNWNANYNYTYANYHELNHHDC
# Procedure, shortened: as §1
# ELF4 = ELF4 (Homo sapiens, UniProt Q99607 1-663)
# Procedure, shortened: as §1
# ELK4 = biological target: T8, ELK4 (Homo sapiens, UniProt P28324-2 1-405)
# T8 sequence: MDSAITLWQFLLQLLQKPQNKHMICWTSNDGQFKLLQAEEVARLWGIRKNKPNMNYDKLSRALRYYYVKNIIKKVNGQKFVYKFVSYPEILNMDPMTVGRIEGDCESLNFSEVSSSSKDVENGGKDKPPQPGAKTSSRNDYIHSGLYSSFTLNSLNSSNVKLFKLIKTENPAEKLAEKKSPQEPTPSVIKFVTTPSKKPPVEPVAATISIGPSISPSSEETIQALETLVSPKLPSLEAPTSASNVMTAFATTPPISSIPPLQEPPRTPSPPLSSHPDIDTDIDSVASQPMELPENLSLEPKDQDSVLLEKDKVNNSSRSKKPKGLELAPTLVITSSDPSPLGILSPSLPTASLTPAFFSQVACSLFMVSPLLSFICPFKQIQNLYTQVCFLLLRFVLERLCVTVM
# Procedure, shortened: as §1
# ETV2 = biological target: T9, ETV2 (Homo sapiens, UniProt O00321 1-342)
# T9 sequence: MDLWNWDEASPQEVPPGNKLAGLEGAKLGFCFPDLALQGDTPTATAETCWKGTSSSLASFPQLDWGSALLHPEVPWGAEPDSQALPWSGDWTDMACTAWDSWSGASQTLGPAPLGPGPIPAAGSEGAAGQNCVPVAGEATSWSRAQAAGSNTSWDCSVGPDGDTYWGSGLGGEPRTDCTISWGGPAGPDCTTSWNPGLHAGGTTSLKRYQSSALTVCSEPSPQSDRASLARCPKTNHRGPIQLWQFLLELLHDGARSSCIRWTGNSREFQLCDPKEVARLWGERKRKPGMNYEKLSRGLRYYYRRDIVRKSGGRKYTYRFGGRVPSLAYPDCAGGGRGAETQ
# Procedure, shortened: as §1
# ETV1 = ETV1 (Homo sapiens, UniProt P50549 1-477)
# Procedure, shortened: as §1
# ERF = biological target: T10, ERF (Homo sapiens, UniProt P50548 1-548)
# T10 sequence: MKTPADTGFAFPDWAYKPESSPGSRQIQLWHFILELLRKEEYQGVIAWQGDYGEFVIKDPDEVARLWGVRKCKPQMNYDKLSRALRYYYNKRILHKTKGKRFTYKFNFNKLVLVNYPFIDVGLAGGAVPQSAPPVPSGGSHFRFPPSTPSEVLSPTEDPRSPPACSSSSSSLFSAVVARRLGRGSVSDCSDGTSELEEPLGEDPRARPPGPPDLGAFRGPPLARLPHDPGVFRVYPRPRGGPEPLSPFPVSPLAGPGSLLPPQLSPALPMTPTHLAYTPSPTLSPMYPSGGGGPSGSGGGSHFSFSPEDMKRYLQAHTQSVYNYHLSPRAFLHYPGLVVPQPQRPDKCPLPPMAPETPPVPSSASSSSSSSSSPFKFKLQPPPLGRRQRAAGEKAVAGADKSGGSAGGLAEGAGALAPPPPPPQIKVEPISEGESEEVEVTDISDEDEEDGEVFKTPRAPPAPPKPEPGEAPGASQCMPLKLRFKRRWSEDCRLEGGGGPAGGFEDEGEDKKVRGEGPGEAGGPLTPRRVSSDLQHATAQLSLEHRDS
# Procedure, shortened: as §1
# ETV3L = biological target: T11, ETV3L (Homo sapiens, UniProt Q6ZN32 1-361)
# T11 sequence: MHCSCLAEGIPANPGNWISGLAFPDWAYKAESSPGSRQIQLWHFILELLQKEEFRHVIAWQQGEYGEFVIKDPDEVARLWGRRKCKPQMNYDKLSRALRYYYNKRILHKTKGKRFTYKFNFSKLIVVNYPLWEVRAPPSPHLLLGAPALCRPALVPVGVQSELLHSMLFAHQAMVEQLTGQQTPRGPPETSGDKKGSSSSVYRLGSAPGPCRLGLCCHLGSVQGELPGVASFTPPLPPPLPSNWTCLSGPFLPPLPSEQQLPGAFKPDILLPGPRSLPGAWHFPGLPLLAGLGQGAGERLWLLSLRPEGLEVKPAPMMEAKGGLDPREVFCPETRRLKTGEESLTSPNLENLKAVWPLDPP
# Procedure, shortened: as §1
# ETV7 = biological target: T12, ETV7 (Homo sapiens, UniProt Q9Y603 1-341)
# T12 sequence: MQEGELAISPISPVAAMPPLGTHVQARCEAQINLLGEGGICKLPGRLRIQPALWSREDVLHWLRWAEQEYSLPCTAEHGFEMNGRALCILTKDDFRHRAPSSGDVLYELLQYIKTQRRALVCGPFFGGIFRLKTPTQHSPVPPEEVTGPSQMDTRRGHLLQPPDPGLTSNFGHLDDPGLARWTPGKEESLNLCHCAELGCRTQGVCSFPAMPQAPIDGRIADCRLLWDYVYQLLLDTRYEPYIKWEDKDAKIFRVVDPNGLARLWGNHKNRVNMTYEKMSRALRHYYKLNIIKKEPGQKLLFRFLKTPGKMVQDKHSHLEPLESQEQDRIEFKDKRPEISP
# Procedure, shortened: as §1
# ETV3 = biological target: T13, ETV3 (Homo sapiens, UniProt P41162-2 1-143)
# T13 sequence: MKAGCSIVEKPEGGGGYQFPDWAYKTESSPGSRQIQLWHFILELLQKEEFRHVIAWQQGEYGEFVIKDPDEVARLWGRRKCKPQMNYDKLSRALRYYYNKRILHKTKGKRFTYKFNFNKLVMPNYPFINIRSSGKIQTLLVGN
# Procedure, shortened: as §1
# ETV6 = ETV6 (Homo sapiens, UniProt P41212 1-452)
# Procedure, shortened: as §1
# Chain of ETV6 (P41212 whole entry): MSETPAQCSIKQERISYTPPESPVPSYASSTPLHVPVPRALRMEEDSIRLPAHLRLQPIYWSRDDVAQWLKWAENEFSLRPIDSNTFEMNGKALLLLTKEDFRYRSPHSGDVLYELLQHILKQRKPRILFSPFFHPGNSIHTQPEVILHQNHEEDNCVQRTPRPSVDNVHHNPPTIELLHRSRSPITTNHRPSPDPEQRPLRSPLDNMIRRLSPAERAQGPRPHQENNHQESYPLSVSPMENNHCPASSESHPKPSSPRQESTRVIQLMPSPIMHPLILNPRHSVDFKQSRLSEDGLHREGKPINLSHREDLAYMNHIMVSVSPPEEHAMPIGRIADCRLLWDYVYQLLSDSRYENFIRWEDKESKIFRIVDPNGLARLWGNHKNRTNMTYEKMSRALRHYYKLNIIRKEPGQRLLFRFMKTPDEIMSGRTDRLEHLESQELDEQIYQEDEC
# Chain of ELF4 (Q99607 whole entry): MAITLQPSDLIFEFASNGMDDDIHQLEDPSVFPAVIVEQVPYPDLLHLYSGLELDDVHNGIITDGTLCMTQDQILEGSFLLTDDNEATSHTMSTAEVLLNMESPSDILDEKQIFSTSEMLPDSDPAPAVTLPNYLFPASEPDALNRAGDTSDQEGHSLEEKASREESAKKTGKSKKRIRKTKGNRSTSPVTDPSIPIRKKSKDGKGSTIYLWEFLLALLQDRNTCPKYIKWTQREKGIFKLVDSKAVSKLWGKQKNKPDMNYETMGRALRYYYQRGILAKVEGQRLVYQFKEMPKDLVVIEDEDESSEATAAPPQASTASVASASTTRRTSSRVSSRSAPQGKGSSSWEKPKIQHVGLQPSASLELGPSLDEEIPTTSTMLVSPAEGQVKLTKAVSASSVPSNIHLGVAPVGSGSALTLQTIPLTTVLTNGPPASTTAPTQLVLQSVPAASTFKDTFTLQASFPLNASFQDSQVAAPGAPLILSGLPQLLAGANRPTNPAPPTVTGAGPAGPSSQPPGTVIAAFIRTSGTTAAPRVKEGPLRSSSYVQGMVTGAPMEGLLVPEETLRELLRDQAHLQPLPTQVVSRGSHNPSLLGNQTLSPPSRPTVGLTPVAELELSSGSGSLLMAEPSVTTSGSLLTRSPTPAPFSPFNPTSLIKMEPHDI
# Chain of SPIB (Q01892 whole entry): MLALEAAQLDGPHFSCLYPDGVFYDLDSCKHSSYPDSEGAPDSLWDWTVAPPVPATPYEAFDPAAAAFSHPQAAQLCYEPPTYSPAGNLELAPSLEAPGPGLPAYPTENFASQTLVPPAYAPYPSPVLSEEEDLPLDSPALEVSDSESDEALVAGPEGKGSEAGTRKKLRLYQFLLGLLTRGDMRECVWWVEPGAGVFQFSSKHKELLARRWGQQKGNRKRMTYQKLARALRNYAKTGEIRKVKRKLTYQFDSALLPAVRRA
# Chain of ELF1 (P32519 whole entry): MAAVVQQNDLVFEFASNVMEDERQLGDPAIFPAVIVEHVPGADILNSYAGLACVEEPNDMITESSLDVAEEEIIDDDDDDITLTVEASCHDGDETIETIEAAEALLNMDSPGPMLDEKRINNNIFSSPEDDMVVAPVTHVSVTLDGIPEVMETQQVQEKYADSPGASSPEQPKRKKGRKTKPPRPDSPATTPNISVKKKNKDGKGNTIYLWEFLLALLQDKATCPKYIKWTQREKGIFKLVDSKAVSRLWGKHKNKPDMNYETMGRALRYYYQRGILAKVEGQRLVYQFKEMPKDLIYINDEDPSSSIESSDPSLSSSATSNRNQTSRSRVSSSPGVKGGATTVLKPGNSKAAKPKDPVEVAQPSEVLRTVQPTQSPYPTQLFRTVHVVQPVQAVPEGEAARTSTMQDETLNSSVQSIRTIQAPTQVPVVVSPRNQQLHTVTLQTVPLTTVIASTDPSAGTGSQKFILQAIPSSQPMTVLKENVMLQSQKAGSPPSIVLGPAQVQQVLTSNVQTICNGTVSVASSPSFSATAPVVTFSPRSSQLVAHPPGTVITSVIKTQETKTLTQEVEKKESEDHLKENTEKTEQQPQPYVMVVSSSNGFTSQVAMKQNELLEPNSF
# Chain of ETV1 (P50549 whole entry): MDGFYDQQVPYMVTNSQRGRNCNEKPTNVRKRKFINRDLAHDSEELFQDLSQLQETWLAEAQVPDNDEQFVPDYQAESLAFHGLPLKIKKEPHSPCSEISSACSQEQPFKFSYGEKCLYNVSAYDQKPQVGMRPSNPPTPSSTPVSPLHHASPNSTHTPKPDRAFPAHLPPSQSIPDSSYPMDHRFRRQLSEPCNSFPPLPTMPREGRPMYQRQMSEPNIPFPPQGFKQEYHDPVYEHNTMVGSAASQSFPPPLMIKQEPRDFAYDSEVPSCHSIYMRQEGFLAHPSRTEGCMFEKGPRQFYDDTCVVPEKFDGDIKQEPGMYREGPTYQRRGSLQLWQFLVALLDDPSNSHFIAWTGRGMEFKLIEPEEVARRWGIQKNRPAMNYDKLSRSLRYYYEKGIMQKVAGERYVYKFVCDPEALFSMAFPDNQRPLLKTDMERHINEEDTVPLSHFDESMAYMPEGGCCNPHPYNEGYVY
sequence,measurement,setting,value
CTTAAG,binding signal,FLI1,"1.06 fold enrichment (6-mer frequency, TF over GST control)"
same,binding signal,ELK1,"1.11 fold enrichment (6-mer frequency, TF over GST control)"
same,binding signal,GABPA,"1.13 fold enrichment (6-mer frequency, TF over GST control)"
same,binding signal,ERG,"1.09 fold enrichment (6-mer frequency, TF over GST control)"
same,binding signal,ELF1,"1.09 fold enrichment (6-mer frequency, TF over GST control)"
same,binding signal,EHF,"1.1 fold enrichment (6-mer frequency, TF over GST control)"
same,binding signal,SPIB,"1.11 fold enrichment (6-mer frequency, TF over GST control)"
same,binding signal,ELK3,"1.03 fold enrichment (6-mer frequency, TF over GST control)"
same,binding signal,SPIC,"1.1 fold enrichment (6-mer frequency, TF over GST control)"
same,binding signal,ELF4,"1.07 fold enrichment (6-mer frequency, TF over GST control)"
same,binding signal,ELK4,"1.06 fold enrichment (6-mer frequency, TF over GST control)"
same,binding signal,ETV2,"1.13 fold enrichment (6-mer frequency, TF over GST control)"
same,binding signal,ETV1,"1.1 fold enrichment (6-mer frequency, TF over GST control)"
same,binding signal,ERF,"1.07 fold enrichment (6-mer frequency, TF over GST control)"
same,binding signal,ETV3L,"1.08 fold enrichment (6-mer frequency, TF over GST control)"
same,binding signal,ETV7,"1.04 fold enrichment (6-mer frequency, TF over GST control)"
same,binding signal,ETV3,"1.13 fold enrichment (6-mer frequency, TF over GST control)"
same,binding signal,ETV6,"1.03 fold enrichment (6-mer frequency, TF over GST control)"
